Experimental data from PubChem BioAssay (NCATS).
Results filed as inconclusive are left out. Activity calls are given as the source filed them. Calls come from the whole dose curve; as a rule, active = well fitted cell-killing curve with a large enough effect; inconclusive = small, poorly fitted or top-dose-only effect, or effect the other way; inactive = flat fitted curve, though single readings scatter.

Tests used:
Assay in all cases: Primary qHTS to identify gynecologic anti-cancer compounds using libraries of approved drugs and bioactive compounds (AID 1345084); note: nearly all actives have a fitted effect of over 55% in size
[1] = tested on: C33A; settings: Gynecologic cancer cell panel viability, ATPlite luminescence, 48 h; series mostly up to 57.5 µM
Procedure, shortened: (§1)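 Five-point cytotoxicity, 48 h drug exposure at 37 C, 5% CO2, on cells seeded 16 h beforehand. ATP content read by ATPlite luminescence.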

[2] = tested on: CAOV3; settings: Gynecologic cancer cell panel viability, ATPlite luminescence, 48 h; series mostly up to 57.5 µM
Procedure, shortened: as §1

[3] = tested on: CASKI; settings: Gynecologic cancer cell panel viability, ATPlite luminescence, 48 h; series mostly up to 57.5 µM
Procedure, shortened: as §1

[4] = tested on: Es-2; settings: Gynecologic cancer cell panel viability, ATPlite luminescence, 48 h; series mostly up to 57.5 µM
Procedure, shortened: as §1

[5] = tested on: HeLa; settings: Gynecologic cancer cell panel viability, ATPlite luminescence, 48 h; series mostly up to 57.5 µM
Procedure, shortened: as §1

[6] = tested on: Hek293T; settings: Gynecologic cancer cell panel viability, ATPlite luminescence, 48 h, control line for the selectivity index; series mostly up to 57.5 µM
Procedure, shortened: as §1

[7] = tested on: JEG-3; settings: Gynecologic cancer cell panel viability, ATPlite luminescence, 48 h; series mostly up to 57.5 µM
Procedure, shortened: as §1

[8] = tested on: OV90; settings: Gynecologic cancer cell panel viability, ATPlite luminescence, 48 h; series mostly up to 57.5 µM
Procedure, shortened: as §1

[9] = tested on: PA-1; settings: Gynecologic cancer cell panel viability, ATPlite luminescence, 48 h; series mostly up to 57.5 µM
Procedure, shortened: as §1

[10] = tested on: SKOV3; settings: Gynecologic cancer cell panel viability, ATPlite luminescence, 48 h; series mostly up to 57.5 µM
Procedure, shortened: as §1

[11] = tested on: Tov-21-G; settings: Gynecologic cancer cell panel viability, ATPlite luminescence, 48 h; series mostly up to 57.5 µM
Procedure, shortened: as §1

[12] = tested on: Tov112D; settings: Gynecologic cancer cell panel viability, ATPlite luminescence, 48 h; series mostly up to 57.5 µM
Procedure, shortened: as §1

Measured: Potency

OC[C@H]1O[C@@H](O[C@H]2[C@H](O)[C@@H](CO)O[C@@H](OCc3ccccc3)[C@@H]2O[C@@H]2OC[C@](O)(CO)[C@H]2O)[C@H](O)[C@@H](O)[C@@H]1O
inactive: all assays above

CCOc1nc2c(N)ncnc2n1CC
inactive: all assays above

O=C(OCC1=CC(Cl)C(O)C(OC(=O)c2ccccc2)C1O)c1ccccc1 (stereo not given)
inactive: all assays above

Cc1cccc(NC(=O)CN2CCC(c3ccccn3)CC2)c1
inactive: all assays above

Cc1cc(C)c2nc(-c3ccccn3)cc(C(=O)Nc3ccc(S(=O)(=O)Nc4onc(C)c4C)cc3)c2c1
inactive: all assays above

C=CC1(C)CC=C2C(CCC3C(C)(C(=O)O)CCCC23C)C1 (stereo not given)
inactive: all assays above

C=C1CC2C3(C)C(O)CC(=O)C(C)(C)C3C(O)C(OC(C)=O)C2(C)C2C(=O)OC(C)(C(=O)OC)C(=O)C12C (stereo not given)
inactive: all assays above

COc1cc(C(C)=O)ccc1O[C@@H]1O[C@H](CO)[C@@H](O)[C@H](O)[C@H]1O
inactive: all assays above

O=C(/C=C/c1ccccc1)O[C@@H]1[C@@H](CO)O[C@@](CO)(O[C@H]2O[C@H](CO)[C@@H](O)[C@H](O)[C@H]2O)[C@H]1O
inactive: all assays above

COc1cc(O)c(C(=O)O)c(CCc2ccccc2)c1
inactive: all assays above

CC(C)C1C(OC(=O)/C=C/c2ccccc2)CC2(C)OC2CCC2(C)OC2C1O (stereo not given)
inactive: all assays above

COC(=O)C1=COC(OC2OC(CO)C(O)C(O)C2O)C2C(COC(=O)/C=C/c3ccc(O)cc3)C(O)C(O)C12 (stereo not given)
inactive: all assays above

CC(C)N(CCCNC(=O)Nc1ccc(C(C)(C)C)cc1)C[C@H]1O[C@@H](n2ccc3c(N)ncnc32)[C@H](O)[C@@H]1O
inactive: all assays above

CC/C=C\C(O)C(O)C1=C(C)C(=O)C2(O1)C(=O)NC(OC)(C(=O)c1ccccc1)C2O (stereo not given)
inactive: all assays above

CC(=O)O[C@@H]1C[C@@H](C)[C@](O)(CCC2=CC(=O)OC2)[C@@]2(C)CCCC(C)(C)C12 (stereo not given in full)
inactive: all assays above
